According to PubChem BioAssay (Tox21):
Records with an inconclusive call do not appear. The source made the active and inactive calls. Unless noted, calls follow the shape of the dose curve; as a rule, active = well fitted curve in the direction sought with a large enough effect in the repeat runs; inconclusive = weak or mixed curves; inactive = no such curve, though single readings can be large; an effect the other way counts as inactive or inconclusive.

Key:
[1] = molecular target: Progesterone receptor (Homo sapiens) (UniProt P06401); assay: qHTS assay to identify small molecule antagonists of the progesterone receptor (PR) signaling pathway (AID 1346795; active = well fitted inhibition curve with a large enough effect in the signal ratio in the repeat runs, not every such curve was filed as active; the % refers to the signal ratio; also: potency is read from the fitted curve at half-maximal effect)
Sequence of Progesterone receptor (Homo sapiens) (P06401 whole entry, looked up): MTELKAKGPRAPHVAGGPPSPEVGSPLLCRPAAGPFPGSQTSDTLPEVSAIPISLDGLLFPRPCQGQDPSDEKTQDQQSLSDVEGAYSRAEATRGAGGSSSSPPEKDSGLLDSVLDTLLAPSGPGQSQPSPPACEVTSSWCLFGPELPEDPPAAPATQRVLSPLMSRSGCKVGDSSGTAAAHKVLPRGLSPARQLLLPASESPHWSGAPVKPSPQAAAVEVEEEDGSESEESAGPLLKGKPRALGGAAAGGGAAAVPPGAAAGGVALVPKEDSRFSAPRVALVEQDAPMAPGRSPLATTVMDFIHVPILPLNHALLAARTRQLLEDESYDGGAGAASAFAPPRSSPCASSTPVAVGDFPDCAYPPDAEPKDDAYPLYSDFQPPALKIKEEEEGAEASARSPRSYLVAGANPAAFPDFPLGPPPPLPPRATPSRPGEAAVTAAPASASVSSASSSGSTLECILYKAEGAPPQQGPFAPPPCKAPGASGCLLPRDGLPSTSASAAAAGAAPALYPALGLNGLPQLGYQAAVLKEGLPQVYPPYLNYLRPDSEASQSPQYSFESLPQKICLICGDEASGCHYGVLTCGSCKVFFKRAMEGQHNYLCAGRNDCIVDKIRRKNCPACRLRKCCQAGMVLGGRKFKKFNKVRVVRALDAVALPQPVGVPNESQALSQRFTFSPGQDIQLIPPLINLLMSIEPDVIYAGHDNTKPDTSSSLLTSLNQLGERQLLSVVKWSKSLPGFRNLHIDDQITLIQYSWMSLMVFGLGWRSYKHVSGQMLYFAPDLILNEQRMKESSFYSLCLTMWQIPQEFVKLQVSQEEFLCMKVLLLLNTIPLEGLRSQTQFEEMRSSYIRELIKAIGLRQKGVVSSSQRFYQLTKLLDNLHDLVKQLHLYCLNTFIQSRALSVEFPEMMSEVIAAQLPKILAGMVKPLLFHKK
In short: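 Antagonist mode with agonist R5020 at 1 nM final and 16 hr incubation at 37C. Reporter was beta-lactamase driven by UAS in HEK293T (PR-UAS-bla), 2% charcoal-stripped serum; signal from LiveBLAzer FRET substrate, 2 hr at room temperature.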

[2] = qHTS assay to identify small molecule agonists of the progesterone receptor (PR) signaling pathway - cell viability counter screen (AID 1346799; calls by dose curve; also: nearly all actives have a fitted effect of over 45% in size; also: potency is read from the fitted curve at half-maximal effect)
In short: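 Cytotoxicity measured by CellTiter-Glo luminescence (30 min, RT) in the same wells as the PR beta-lactamase agonist read. Those HEK293T cells had 16 h compound treatment at 37 C in 2% charcoal-stripped FBS medium.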

[3] = molecular target: Thyrotropin-releasing hormone receptor (Homo sapiens) (UniProt P34981); assay: qHTS assay to identify small molecule antagonists of the thyrotropin-releasing hormone receptor (TRHR) signaling pathway (AID 1346877; active = well fitted inhibition curve with a large enough effect in the repeat runs, not every such curve was filed as active; also: series mostly up to about 51 µM)
Sequence of Thyrotropin-releasing hormone receptor (Homo sapiens) (P34981 whole entry, looked up): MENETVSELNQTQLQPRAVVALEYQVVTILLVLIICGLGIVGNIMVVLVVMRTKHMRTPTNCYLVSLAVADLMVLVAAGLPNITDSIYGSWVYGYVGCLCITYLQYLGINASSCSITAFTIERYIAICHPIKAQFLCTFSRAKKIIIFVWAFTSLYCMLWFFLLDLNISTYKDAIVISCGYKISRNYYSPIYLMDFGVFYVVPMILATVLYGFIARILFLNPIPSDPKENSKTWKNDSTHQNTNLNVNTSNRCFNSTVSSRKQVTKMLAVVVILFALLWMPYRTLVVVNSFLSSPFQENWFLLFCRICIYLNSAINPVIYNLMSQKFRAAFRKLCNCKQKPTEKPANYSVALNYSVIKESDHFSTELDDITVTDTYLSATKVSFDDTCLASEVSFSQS
In short: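 Intracellular calcium fluorescence, read kinetically every second over 3 min, reports TRH-evoked signalling in HEK293 cells carrying TRHR. Test compounds were added 5 min ahead of a 1 nM TRH challenge.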

[4] = molecular target: Thyrotropin-releasing hormone receptor (Homo sapiens) (UniProt P34981); assay: qHTS assay to identify small molecule agonists of the thyrotropin-releasing hormone receptor (TRHR) signaling pathway (AID 1346891; calls by dose curve; also: series mostly up to about 58 µM)
In short: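 Agonist-mode intracellular calcium readout: kinetic fluorescence over 3 min at 1 s intervals after compound addition to TRHR-HEK293 cells (18 h seeded, 2 h dye-loaded at 37 C). Fifteen concentrations, triplicates.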

[5] = Human pregnane X receptor (PXR) small molecule agonists, qHTS cell viability counter screen (AID 1346977); also: nearly all actives have a fitted effect of over 50% in size; also: potency is read from the fitted curve at half-maximal effect
In short: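 Same-well viability read: CellTiter-Fluor added after 23 hr compound exposure, fluorescence measured 1 hr later. Cells were PXR-Luc HepG2 seeded at 2,000/well in 5% charcoal-stripped FBS medium, rested 5 hr before dosing at 37 C.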

[6] = Caspase-3/7 induction in HepG2 cells by small molecules, qHTS cell viability counter screen (AID 1346981); also: nearly all actives have a fitted effect of over 30% in size; also: potency is read from the fitted curve at half-maximal effect; as to activity change, negative = cytotoxicity: series mostly up to about 92 µM
In short: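 HepG2, WT, 2,000 cells/well; 5 hr pre-incubation 37 C/5% CO2; compound pin-transferred from DMSO; 16 hr exposure; CellTiter-Fluor, 1 hr; fluorescence read.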

[7] = molecular target: Nuclear receptor subfamily 1 group I member 2 (Homo sapiens) (UniProt O75469); assay: Human pregnane X receptor (PXR) small molecule agonists, qHTS assay (AID 1346982); also: nearly all actives have a fitted effect of over 35% in size; also: potency is read from the fitted curve at half-maximal effect
Sequence of Nuclear receptor subfamily 1 group I member 2 (Homo sapiens) (O75469 whole entry, looked up): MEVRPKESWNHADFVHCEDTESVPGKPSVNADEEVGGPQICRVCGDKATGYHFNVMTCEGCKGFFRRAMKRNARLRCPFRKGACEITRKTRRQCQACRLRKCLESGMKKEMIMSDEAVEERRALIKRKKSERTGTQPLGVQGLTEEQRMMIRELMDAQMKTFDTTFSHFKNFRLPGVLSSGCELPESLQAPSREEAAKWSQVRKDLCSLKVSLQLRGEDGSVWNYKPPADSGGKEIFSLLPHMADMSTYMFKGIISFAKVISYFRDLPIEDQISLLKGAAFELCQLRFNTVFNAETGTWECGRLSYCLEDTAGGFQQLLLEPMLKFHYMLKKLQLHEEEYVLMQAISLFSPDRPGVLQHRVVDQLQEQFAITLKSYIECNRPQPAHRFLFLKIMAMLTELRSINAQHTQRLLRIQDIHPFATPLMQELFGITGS
In short: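 Luciferase signal from ONE-Glo (30 min, room temperature) measured activation of hPXR-driven CYP3A4 reporter expression in PXR-Luc HepG2 cells treated with compounds for 24 hr at 37 C.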

[8] = qHTS assay to identify small molecule antagonists of the TGF-beta/Smad signaling pathway - cell viability counter screen (AID 1346824); also: nearly all actives have a fitted effect of over 50% in size
In short: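 Cytotoxicity counter-screen run in the same wells as the beta-lactamase Smad reporter read: CellTiter-Glo luminescence after 30 min at room temperature. HEK 293T SBE-bla cells had 5 hr compound exposure at 37 C with TGF-beta1 (0.25 ng/mL stock).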

[9] = qHTS assay to identify small molecule agonists of the TGF-beta/Smad signaling pathway - cell viability counter screen (AID 1346829); also: top concentration of the series differs between compounds; nearly all actives have a fitted effect of over 45% in size
In short: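 Compound-treated SBE-bla HEK 293T cells (5 hr, 37 C) were assessed for viability with CellTiter-Glo in parallel with the reporter read.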

[10] = qHTS assay to identify small molecule agonists of the TGF-beta/Smad signaling pathway (AID 1346859; active = well fitted activation curve with a large enough effect in the signal ratio in the repeat runs, not every such curve was filed as active; the % refers to the signal ratio; also: potency is read from the fitted curve at half-maximal effect; as to activation: series mostly up to about 77 µM)
In short: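 Fluorescence (ex 405 nm; em 460 and 530 nm) was read 2 h after LiveBLAzer FRET substrate at RT. The preceding compound treatment of overnight-plated SBE-bla HEK293T cells lasted 5 h at 37 C.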

[11] = Caspase-3/7 induction in HepG2 cells by small molecules, qHTS assay (AID 1346978); also: nearly all actives have a fitted effect of over 15% in size
In short: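 Caspase-3/7 induction was measured by Caspase-Glo 3/7 luminescence (30 min, room temperature) after a 17 hr compound exposure of wild-type HepG2 cells seeded at 2,000 per well and pre-incubated 5 hr.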

[12] = Caspase-3/7 induction in CHO-K1 cells by small molecules, qHTS assay (AID 1346980); also: nearly all actives have a fitted effect of over 15% in size
In short: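 Luminescent Caspase-Glo 3/7 read (30min, room temperature) quantified apoptosis induction. Cells were wild-type CHO-K1, treated with compound for 17hr at 37 C and 5% CO2.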

[13] = molecular target: Cytochrome P450 2D6 (Homo sapiens) (UniProt P10635); assay: Cytochrome P450 Family 2 Subfamily D Member 6 (CYP2D6) small molecule antagonists: luciferase reporter qHTS assay (AID 1671196); also: series mostly up to about 120 µM; nearly all actives have a fitted effect of over 50% in size
Sequence of Cytochrome P450 2D6 (Homo sapiens) (P10635 whole entry, looked up): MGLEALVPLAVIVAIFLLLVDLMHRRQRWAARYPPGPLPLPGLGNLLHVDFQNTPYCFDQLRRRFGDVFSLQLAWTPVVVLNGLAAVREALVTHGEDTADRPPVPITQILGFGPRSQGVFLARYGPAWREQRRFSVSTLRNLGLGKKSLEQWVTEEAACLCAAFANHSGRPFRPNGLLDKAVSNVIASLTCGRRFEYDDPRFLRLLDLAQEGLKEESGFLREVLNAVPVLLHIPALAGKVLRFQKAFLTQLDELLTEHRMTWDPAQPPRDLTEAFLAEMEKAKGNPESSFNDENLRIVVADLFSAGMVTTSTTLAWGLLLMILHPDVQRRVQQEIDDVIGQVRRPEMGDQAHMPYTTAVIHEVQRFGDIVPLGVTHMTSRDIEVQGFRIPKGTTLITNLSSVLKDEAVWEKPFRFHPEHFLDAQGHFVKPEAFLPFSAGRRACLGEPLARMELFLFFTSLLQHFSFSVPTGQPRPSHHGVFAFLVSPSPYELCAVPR
In short: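 Read-out is luminescence from luciferin formed by CYP2D6 turnover of a proluciferin substrate, recorded as relative luminescence units. Reactions ran 1 h at room temperature after NADPH regeneration solution was added.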

[14] = molecular target: Cytochrome P450 2C19 (Homo sapiens) (UniProt P33261); assay: Cytochrome P450 Family 2 Subfamily C Member 19 (CYP2C19) small molecule antagonists: luciferase reporter qHTS assay (AID 1671197); also: nearly all actives have a fitted effect of over 65% in size; also: potency is read from the fitted curve at half-maximal effect; as to activity change, negative = inhibition: series mostly up to about 120 µM
Sequence of Cytochrome P450 2C19 (Homo sapiens) (P33261 whole entry, looked up): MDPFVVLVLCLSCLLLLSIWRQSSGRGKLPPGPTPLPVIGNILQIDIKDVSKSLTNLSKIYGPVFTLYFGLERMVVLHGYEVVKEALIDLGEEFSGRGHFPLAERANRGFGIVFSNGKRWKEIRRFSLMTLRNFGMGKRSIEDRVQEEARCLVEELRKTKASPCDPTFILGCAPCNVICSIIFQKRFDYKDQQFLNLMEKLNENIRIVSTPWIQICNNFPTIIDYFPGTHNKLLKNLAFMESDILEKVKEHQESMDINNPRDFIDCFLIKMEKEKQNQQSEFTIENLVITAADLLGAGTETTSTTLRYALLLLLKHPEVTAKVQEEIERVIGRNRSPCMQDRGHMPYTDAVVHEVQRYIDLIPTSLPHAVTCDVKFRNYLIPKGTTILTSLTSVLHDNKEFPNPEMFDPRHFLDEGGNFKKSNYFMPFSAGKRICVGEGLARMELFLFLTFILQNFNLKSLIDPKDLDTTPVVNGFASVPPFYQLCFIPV
In short: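 P450-Glo CYP2C19 screening system; proluciferin substrate; DMSO compound stocks; 10 min RT preincubation; NADPH regeneration, 1 h at 37C; luciferin detection reagent, 20 min RT; luminescence as RLU.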

[15] = molecular target: Cytochrome P450 2C9 (Homo sapiens) (UniProt P11712); assay: Cytochrome P450 Family 2 Subfamily C Member 9 (CYP2C9) small molecule antagonists: luciferase reporter qHTS assay (AID 1671198); also: nearly all actives have a fitted effect of over 50% in size; also: potency is read from the fitted curve at half-maximal effect; as to activity change, negative = inhibition: series mostly up to about 120 µM
Sequence of Cytochrome P450 2C9 (Homo sapiens) (P11712 whole entry, looked up): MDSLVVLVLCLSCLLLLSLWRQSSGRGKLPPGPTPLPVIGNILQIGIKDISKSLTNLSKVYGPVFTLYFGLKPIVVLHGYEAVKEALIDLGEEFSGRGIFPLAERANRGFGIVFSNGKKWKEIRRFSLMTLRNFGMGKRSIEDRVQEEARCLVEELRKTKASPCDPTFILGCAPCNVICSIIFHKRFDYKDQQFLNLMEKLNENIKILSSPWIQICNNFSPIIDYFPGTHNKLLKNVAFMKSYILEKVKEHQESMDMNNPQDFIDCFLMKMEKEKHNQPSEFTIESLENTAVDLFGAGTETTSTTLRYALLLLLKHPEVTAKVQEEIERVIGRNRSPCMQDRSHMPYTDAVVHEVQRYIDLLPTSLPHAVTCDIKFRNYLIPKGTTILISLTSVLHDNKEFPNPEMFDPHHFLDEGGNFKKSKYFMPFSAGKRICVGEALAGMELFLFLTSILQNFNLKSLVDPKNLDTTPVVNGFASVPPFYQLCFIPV
In short: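 Enzyme-substrate mix preincubated with compound 10 min at room temperature; reaction started with NADPH regeneration solution, 1 h 37C. Luminescent luciferin product read after 20 min detection reagent.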

[16] = Caspase-3/7 induction in CHO-K1 cells by small molecules, qHTS cell viability counter screen (AID 1346979); also: nearly all actives have a fitted effect of over 35% in size; also: potency is read from the fitted curve at half-maximal effect
In short: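 Cytotoxicity counter screen: CellTiter-Fluor added to compound-treated wild-type CHO-K1 cells at 16 h (37C, 5% CO2), fluorescence measured 1 h later; same wells as caspase-3/7 measurement.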

[17] = molecular target: Nuclear receptor subfamily 1 group I member 2 (Homo sapiens) (UniProt O75469); assay: CYP3A4 induction through human pregnane X receptor (PXR) by small molecules, qHTS assay (AID 1346984); also: nearly all actives have a fitted effect of over 40% in size
In short: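 Luminescence readout: luciferase signal after One-Glo (30 min, room temperature), following 3 h at 37C with 3uM final Luciferin-IPA P450 substrate. Cells were DPX-2 (HepG2, PXR/CYP3A4-luc co-transfected) dosed for 24 h.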
% is scaled to controls: 0 for no effect and ±100 for the full control effect.

O=C1NCN(c2ccccc2)C12CCN(CCCC(c1ccc(F)cc1)c1ccc(F)cc1)CC2
active: Potency [1] 26.6 µM | Potency [5] 29.8 µM | Potency [6] 26.6 µM
inactive: Potency [2] | Potency [3] | Potency [4] | Potency [7]

COc1ccc(C#N)cc1
inactive: Potency [1] | Potency [2] | Potency [8] | Potency [9] | Potency [10] | Potency [3] | Potency [4] | Potency [5] | Potency [11] | Potency [12] | Potency [6] | Potency [7] | Potency [13] | Potency [14] | Potency [15]

CCCCCCCC/C=C/CCCOC(C)=O
inactive: Potency [1] | Potency [2] | Potency [8] | Potency [9] | Potency [10] | Potency [3] | Potency [4] | Potency [5] | Potency [11] | Potency [12] | Potency [6] | Potency [7] | Potency [13]
active: Potency [14] 31.7 µM

CCOC(=O)CN
inactive: Potency [1] | Potency [2] | Potency [8] | Potency [9] | Potency [10] | Potency [5] | Potency [11] | Potency [16] | Potency [12] | Potency [6] | Potency [14] | Potency [15]

Cc1ccc(-n2[nH]c(C)c(N=Nc3cccc(-c4cccc(C(=O)O)c4)c3O)c2=O)cc1C
inactive: Potency [8] | Potency [9] | Potency [10] | Potency [3] | Potency [4] | Potency [11] | Potency [12] | Potency [14]
active: Potency [1] 18.8 µM | Potency [16] 26.6 µM

OCCCc1cccnc1
inactive: Potency [1] | Potency [2] | Potency [8] | Potency [9] | Potency [10] | Potency [3] | Potency [4] | Potency [5] | Potency [11] | Potency [16] | Potency [12] | Potency [6] | Potency [13] | Potency [14] | Potency [15]

CCOC(=O)C1=C(C)NC(C)=C(C(=O)OCC)C1c1ccccc1/C=C/C(=O)OC(C)(C)C
active: Potency [1] 26.6 µM | Potency [10] 23.9 µM | Potency [16] 33.5 µM | Potency [7] 1.33 µM | Potency [14] 4.9 µM | Potency [15] 1.1 µM
inactive: Potency [8] | Potency [9] | Potency [3] | Potency [4] | Potency [17]

Cc1nc(Nc2ncc(C(=O)Nc3c(C)cccc3Cl)s2)cc(N2CCN(CCO)CC2)n1
inactive: Potency [2] | Potency [8] | Potency [9] | Potency [10] | Potency [3] | Potency [4] | Potency [12] | Potency [17] | Potency [13]
active: Potency [1] 13.3 µM | Potency [5] 9.44 µM | Potency [16] 13.3 µM | Potency [6] 18.8 µM | Potency [7] 1.06 µM

Cc1occc1SSc1ccoc1C
inactive: Potency [1] | Potency [2] | Potency [8] | Potency [9] | Potency [10] | Potency [3] | Potency [4] | Potency [5] | Potency [11] | Potency [12] | Potency [6] | Potency [13] | Potency [14]
active: Potency [15] 56.4 µM

Cc1cncc(C)c1
inactive: Potency [1] | Potency [2] | Potency [8] | Potency [9] | Potency [3] | Potency [4] | Potency [5] | Potency [11] | Potency [16] | Potency [12] | Potency [6] | Potency [7] | Potency [13] | Potency [14] | Potency [15]

S=C(SSSSSSC(=S)N1CCCCC1)N1CCCCC1
active: Potency [1] 13.4 µM | Potency [16] 7.56 µM | Potency [15] 7.83 µM
inactive: viability change, negative = cytotoxic [8] 17.4% [at 15.8 µM] | activity change, negative = cytotoxicity [9] -0.13% [at 15.8 µM] | activation [10] 10.4% [at 15.8 µM] | activity, negative = inhibition [3] -6.79% [at 10.5 µM] | activation [4] 4.08% [at 11.8 µM] | activity change, negative = cytotoxicity [5] 0.702% [at 19 µM] | caspase activation [11] 0.0321% [at 19 µM] | caspase-3/7 activation [12] 1.75% [at 19 µM] | activity change, negative = cytotoxicity [6] 7.87% [at 19 µM] | activation [7] 19.2% [at 19 µM] | activity change, negative = inhibition [13] -19.3% [at 23.6 µM]

Clc1ccc(C(Cn2ccnc2)OCc2c(Cl)cccc2Cl)c(Cl)c1 (stereo not given)
inactive: Potency [8] | Potency [9] | Potency [10] | Potency [11] | Potency [12]
active: Potency [1] 4.22 µM | Potency [2] 5.96 µM | Potency [5] 23.7 µM

c1cc[nH]c1
inactive: Potency [1] | Potency [2] | Potency [8] | Potency [9] | Potency [10] | Potency [3] | Potency [4] | Potency [5] | Potency [11] | Potency [12] | Potency [6] | Potency [7] | Potency [13] | Potency [14] | Potency [15]

CC1CNCC(C)O1 (stereo not given)
inactive: Potency [1] | Potency [2] | Potency [8] | Potency [9] | Potency [5] | Potency [11] | Potency [16] | Potency [12] | Potency [7] | Potency [13] | Potency [14] | Potency [15]

CC(C)=CC1CC(C)CCO1 (stereo not given)
inactive: Potency [1] | Potency [2] | Potency [8] | Potency [9] | Potency [10] | Potency [3] | Potency [4] | Potency [5] | Potency [11] | Potency [12] | Potency [6] | Potency [7] | Potency [13] | Potency [14] | Potency [15]

Cc1c(C(=O)O)cccc1[N+](=O)[O-]
inactive: Potency [1] | Potency [8] | Potency [9] | Potency [3] | Potency [4] | Potency [5] | Potency [11] | Potency [16] | Potency [12] | Potency [6] | Potency [7] | Potency [13] | Potency [14] | Potency [15]
